Measured values reported in PubChem BioAssay (EPA / NIEHS).
Results filed as inconclusive are left out. Active and inactive are the calls of the source. How the source made its calls, unless noted: active means hit-call score of the fitted dose curve at least 0.9, where 1 is the maximum; inactive means score below 0.9.

Key:
[1] = CCTE_Mundy_HCI_Cortical_Synap_Neur_Matur_NeuriteLength: CCTE's Synaptogenesis and Neurite Maturation Assay in rat cortical cells for Neurite Length, Mundy Lab (AID 2284214)
In short: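 Cultures of rat primary cortical cells received chemical at DIV 7 and were fixed at DIV 12, after glial arrest with AraC at DIV 5. Neurite length was measured by automated imaging of MAP2 immunofluorescence.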

[2] = CCTE_Mundy_HCI_Cortical_Synap_Neur_Matur_NeuriteSpotCountPerNeuron: CCTE's Synaptogenesis and Neurite Maturation Assay in rat cortical cells for Neurite Spot Count per Neuron Count, Mundy Lab (AID 2284215)
In short: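 Read-out: neurite-associated synaptophysin puncta per neuron, imaged by high-content analysis after MAP2, synaptophysin and Hoechst staining. Rat primary cortical cultures, dosed DIV 7 through DIV 12; DMSO served as baseline.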

[3] = CCTE_Mundy_HCI_Cortical_Synap_Neur_Matur_SynapseCount: CCTE's Synaptogenesis and Neurite Maturation Assay in rat cortical cells for Synapse Count, Mundy Lab (AID 2284218)
In short: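 Cells were plated, allowed 2 hr to attach, treated with AraC at DIV 5, then exposed to chemicals from DIV 7 until DIV 12. After fixation and MAP2/synaptophysin immunolabelling, synapses per neuron were quantified by automated imaging against DMSO.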

[4] = CCTE_Mundy_HCI_Cortical_Synap_Neur_Matur_NeuriteCount: CCTE's Synaptogenesis and Neurite Maturation Assay in rat cortical cells for Neurite Count, Mundy Lab (AID 2284222)
In short: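 Chemical exposure runs DIV 7–12 in rat cortical cultures, glia suppressed by AraC at DIV 5; measurement is at DIV 12. Imaging-derived neurite counts are fitted against DMSO baseline.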

[5] = CCTE_Mundy_HCI_Cortical_Synap_Neur_Matur_CellBodySpotCount: CCTE's Synaptogenesis and Neurite Maturation Assay in rat cortical cells for Cell Body Spot Count, Mundy Lab (AID 2284223)
In short: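 Read-out: cell body-associated synaptophysin puncta per neuron, imaged after MAP2, synaptophysin and Hoechst staining. Rat cortical cells, AraC DIV 5, chemical dosing DIV 7, fixation DIV 12. Activity fitted in positive direction relative to DMSO baseline.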

[6] = CCTE_Mundy_HCI_hNP1_Pro_ResponderAvgInten: CCTE's Proliferation Assay in human neuroprogenitor cells, Mundy Lab (AID 2284224; active means hit-call score of the fitted dose curve at least 0.9, where 1 is the maximum;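 further: human neural progenitor cells hNP1 derived from WA09 embryonic stem cells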)
In short: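 Proliferation was scored as BrdU labelling intensity in human neural progenitors derived from WA09 embryonic cells, measured 26.25 hours after chemical dosing. Activity was fitted relative to DMSO.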

[7] = UKN2_HCS_IMR90_cell_viability: Viability Assessment in the University of Konstanz (UKN) Leist Lab Neural Crest Cell Migration Assay in human induced IMR90 Pluripotent Stem Cells (UKN2) (AID 2284233);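 further: cells exposed to compound for 24 h after a 24 h migration phase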
In short: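 After calcein-AM/Hoechst staining, viability is quantified by high-content fluorescence imaging, relative to DMSO, in iPSC (IMR90)-derived neural crest cells. Exposure lasts 24 h, starting after a 24 h migration period on PLO/laminin/fibronectin coating.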

[8] = CCTE_Mundy_HCI_Cortical_NOG_NeuronCount: CCTE's Neurite Outgrowth Assay in rat cortical cells for Neuron Count, Mundy Lab (AID 2284236; active means hit-call score of the fitted dose curve at least 0.9, where 1 is the maximum;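 further: neurons counted by imaging betaIII-tubulin and Hoechst stained cortical cells; cells exposed to compound for about 48 hours before fixation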)
In short: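 Read-out: neuron number by high-content imaging of betaIII-tubulin (Alexa Fluor-488) and Hoechst-labelled rat primary cortical cells.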

[9] = CCTE_Mundy_HCI_Cortical_NOG_BPCount: CCTE's Neurite Outgrowth Assay in rat cortical cells for Branch Point Count, Mundy Lab (AID 2284237);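 further: branch points counted about two days after chemical exposure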
In short: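 Measured 50.33 h after dosing, this morphology endpoint uses rat primary cortical cultures labelled for betaIII-tubulin. Branch points are quantified by high-content imaging, with DMSO as negative control and baseline.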

[10] = CCTE_Mundy_HCI_hNP1_Casp3_7: CCTE's Caspase-Glo 3/7 Assay in human neuroprogenitor cells for Apoptosis, Mundy Lab (AID 2284240)
In short: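 Apoptosis is scored by activated caspase-3/7 luminescence in WA09-derived neural progenitor cells, measured 26.5 h after chemical dosing. Values represent gain of signal relative to DMSO vehicle.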

[11] = CCTE_Mundy_HCI_Cortical_Synap_Neur_Matur_NeuronCount: CCTE's Synaptogenesis and Neurite Maturation Assay in rat cortical cells for Neuron Count, Mundy Lab (AID 2284242; active means hit-call score of the fitted dose curve at least 0.9, where 1 is the maximum)
In short: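 Cortical cells from rat are plated, treated with AraC at DIV 5, and exposed to test chemicals with a media change at DIV 7. At DIV 12 they are fixed and immunostained (MAP2, synaptophysin), and imaged neuron counts are compared against DMSO controls.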

[12] = IUF_NPC2c_oligodendrocyte_migration_120hr: Leibniz Research Institute for Environmental Medicine (IUF) 120-hour Neural Progenitor Cell Migration Assay for Oligodendrocyte Migration (NPC2c) (AID 2284297);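 further: O4-positive oligodendrocyte migration distance divided by radial glia migration distance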
In short: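 hNPC spheres (GW 16-19 cortex), PDL/laminin, DMEM/F12 3:1 + 1% N2, 37C. Dosing day 0–5, half feed day 3, DMSO ≤0.1%. Fixed 120 h; O4 ICC + Hoechst, HCI. Readout: mean oligodendrocyte distance from sphere edge / radial glia distance.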

[13] = IUF_NPC2a_radial_glia_migration_120hr: Leibniz Research Institute for Environmental Medicine (IUF) 120-hour Neural Progenitor Cell Migration Assay for Radial Glia Migration (NPC2a) (AID 2284298)
In short: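 Hoechst-stained nuclei imaged at 120 h; algorithm maps sphere core by densest nuclei, sets migration edge at density threshold, gives radial glia migration distance (um) per well vs DMSO. hNPC spheres (0.3 mm), PDL/laminin, DMEM/F12 3:1 + 1% N2.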

[14] = IUF_NPC2a_radial_glia_migration_72hr: Leibniz Research Institute for Environmental Medicine (IUF) 72-hour Neural Progenitor Cell Migration Assay for Radial Glia Migration (NPC2a) (AID 2284299)
In short: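 Single 0.3 mm neurospheres were plated per well in N2 differentiation medium and exposed from the start of differentiation. After 72 hours, brightfield images were taken and radial glia migration from the sphere core edge was measured manually in four directions, averaged per well.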

[15] = IUF_NPC2b_neuronal_migration_120hr: Leibniz Research Institute for Environmental Medicine (IUF) 120-hour Neural Progenitor Cell Migration Assay for Neuron Migration (NPC2b) (AID 2284300)
In short: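 hNPC spheres, PDL/laminin, DMEM:F12 3:1 + 1% N2, 37C/5% CO2; 7 concentrations + solvent control (DMSO ≤0.1%), 5 d exposure, half-feed day 3. Fix 120 h, TUBB3 ICC, HCI: mean neuron migration distance ÷ glia distance.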

[16] = IUF_NPC3_neuronal_differentiation_120hr: Leibniz Research Institute for Environmental Medicine (IUF) 120-hour Neuronal Differentiation Assay (NPC3) (AID 2284301)
In short: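 Value is percent TUBB3-positive neurons among Hoechst-stained nuclei in the migration area, scored by trained CNN after 120 h differentiation. Primary hNPC spheres on poly-D-lysine/laminin, N2 medium, continuous dosing from day 0, half-refeed day 3; DMSO reference.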

[17] = IUF_NPC5_oligodendrocyte_differentiation_120hr: Leibniz Research Institute for Environmental Medicine (IUF) 120-hour Oligodendrocyte Differentiation Assay (NPC5) (AID 2284304; active means hit-call score of the fitted dose curve at least 0.9, where 1 is the maximum;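 further: primary human fetal neural progenitor spheres plated to migrate and differentiate; share of O4-positive cells among Hoechst nuclei found by CNN image analysis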)
In short: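 hNPC spheres, fetal cortex GW 16-19; PDL/laminin, DMEM:F12 3:1 + 1% N2, 37C/5% CO2; 7 concentrations + solvent control, 5 d exposure, half-change day 3. Readout: %O4+ of Hoechst+ nuclei in migration area, CNN classification; DMSO baseline.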

[18] = IUF_NPC2-5_cytotoxicity_72hr: Cytotoxicity Assessment at 72 hours in the Leibniz Research Institute for Environmental Medicine (IUF) Neural Progenitor Cell Migration and Differentiation Assay for Cytotoxicity (NPC2-5) (AID 2284306; active means hit-call score of the fitted dose curve at least 0.9, where 1 is the maximum;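 further: LDH release into supernatant measured by resorufin fluorescence marking membrane damage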)
In short: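 Membrane-integrity cytotoxicity at 72 h, read as LDH-driven resorufin fluorescence in supernatant. hNPC spheres from fetal cortex differentiate on coated plates in N2 medium, 37C, 5% CO2; seven serial compound concentrations plus solvent control (DMSO ≤0.1%).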

[19] = IUF_NPC2-5_cytotoxicity_120hr: Cytotoxicity Assessment at 120 hours in the Leibniz Research Institute for Environmental Medicine (IUF) Neural Progenitor Cell Migration and Differentiation Assay (NPC2-5) (AID 2284307; active means hit-call score of the fitted dose curve at least 0.9, where 1 is the maximum)
In short: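 hNPC spheres on PDL/laminin, N2 medium, 37C; 7 concs + solvent control, DMSO ≤0.1%; 5-day exposure, half medium changed day 3. LDH in supernatant at 120 h, resazurin→resorufin fluorescence, gain-of-signal.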

[20] = IUF_NPC2-5_cell_number_120hr: Cell Number Assessment at 120 hours in the Leibniz Research Institute for Environmental Medicine (IUF) Neural Progenitor Cell Migration and Differentiation Assay (NPC2-5) (AID 2284308);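 further: count of Hoechst-stained nuclei in migration zone around plated human neural progenitor spheres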
In short: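 Hoechst-stained nuclei within the migration area were counted by automated high content imaging after 120 h. Single hNPC spheres differentiated on poly-D-lysine/laminin in DMEM/F12 (3:1) with 1% N2, compound present throughout, DMSO ≤0.1%.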

[21] = IUF_NPC2-5_viability_120hr: Viability Assessment at 120 hours in the Leibniz Research Institute for Environmental Medicine (IUF) Neural Progenitor Cell Migration and Differentiation Assay (NPC2-5) (AID 2284312)
In short: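 Alamar blue resorufin fluorescence read after 5 days of differentiation, with compound present from day 0 and replenished at day 3. Primary hNPC spheres on laminin-coated plates, 37C; seven concentrations plus solvent control, fitted against DMSO.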

[22] = CCTE_Mundy_HCI_iCellGluta_NOG_NeuriteLength: CCTE's Neurite Outgrowth Assay in iCellGluta cells for Neurite Length, Mundy Lab (AID 2284318; active means hit-call score of the fitted dose curve at least 0.9, where 1 is the maximum)
In short: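 Automated high-content imaging of betaIII-tubulin (Alexa Fluor-488) and Hoechst-stained cells gave neurite length, normalized to the DMSO baseline.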

[23] = IUF_NPC1_cytotoxicity_72hr: Cytotoxicity Assessment at 72 hours in the Leibniz Research Institute for Environmental Medicine (IUF) Neural Progenitor Cell Proliferation Assay (NPC1) (AID 2284332; active means hit-call score of the fitted dose curve at least 0.9, where 1 is the maximum;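 further: rising LDH signal means more cytotoxicity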)
In short: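 Membrane-integrity loss is scored from LDH released into the medium, detected as resorufin fluorescence, with activity fitted upward relative to baseline. Test material stays on human fetal-derived progenitor spheres for 72 h.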

[24] = CCTE_Mundy_HCI_iCellGluta_NOG_NeuriteCount: CCTE's Neurite Outgrowth Assay in iCellGluta cells for Neurite Count, Mundy Lab (AID 2284342; active means hit-call score of the fitted dose curve at least 0.9, where 1 is the maximum;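 further: chemical exposure about 48 hours starting 2 hours after plating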)

Measured: AC50

CC1(C)C(C=C(Cl)c2ccc(Cl)cc2)C1C(=O)OC(C#N)c1ccc(F)c(Oc2ccccc2)c1 (centres undefined)
active: [1] 61.6 µM | [2] 72 µM | [3] 75.2 µM | [9] 23.5 µM | [22] 67.3 µM | [24] 74.1 µM
inactive: all other assays above
